Several values for one entry are separate records, joined by “and”; a condition that tells them apart may be missing. Identical values can stand only once. Results filed as inconclusive are left out. For some of these results: Measured potencies and affinities stand elsewhere. Activity calls are given as the source filed them. Unless noted, no rule for the calls is given here.
Tests used:
[1] = molecular target: ATP-dependent translocase ABCB1 (Homo sapiens) (UniProt P08183); experiment: P-glycoprotein substrate transport blockade – cell-based (AID 377; in the data active = fluorescence slope change above about 50%); details: MDR1-expressing cells, fluorescent substrate accumulation slope; stronger effect = higher value; concentration not given here
[2] = blockers of polyQ-driven CASP3 activation – cell-based (AID 1583); details: polyglutamine-induced caspase-3 activation, cell assay; stronger effect = higher value;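 tested at 10 µM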
[3] = yeast 75Q aggregation reduction – 75Q-TubU reporter (AID 1593); details: Yeast 75Q polyglutamine aggregation reporter
[4] = restoration of touch response, mutant HTT neurons – whole organism, C. elegans mechanosensory neurons, N-terminal huntingtin (AID 1599); details: C. elegans polyQ-huntingtin mechanosensory neurons, stronger effect = higher value
[5] = blockers of cytochrome c efflux from mitochondria – biochemical, purified mitochondria (AID 1603); details: stronger effect = lower value;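 also: mouse liver mitochondria challenged with calcium chloride; signal normalized to the plate average as 100%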
[6] = polyglutamine aggregate formation blockers (AID 1604); details: polyglutamine-induced protein aggregation inhibition assay; stronger effect = higher value; tested at 2.5 µM
[7] = glutamate transport activators, MN-1 cells, MN-1 cell line (AID 1612); details: MN-1 motor neuron cells, stronger effect = higher value;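 also: tested at 1 µM final; 0% = mean of DMSO vehicle wells on each plate; positive means more glutamate uptake than control and negative means less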
[8] = 75Q-TubH aggregate inhibition, S. cerevisiae, yeast (AID 1616); details: S. cerevisiae 75Q-TubH polyglutamine aggregation suppression; stronger effect = higher value
[9] = compounds altering circadian rhythm period length – cell-based, LOPAC library, luminescence reporter (AID 2774); details: circadian reporter cells, at 7 µM, actives lie on both sides;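 also: values are relative to mean of DMSO wells on each plate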
[10] = compounds altering viability of human ES cells (AID 493140); details: human embryonic stem cell survival screen; stronger effect = higher value;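 also: cells exposed to compounds for four days before counting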
[11] = test system: Hepatitis C virus NS3 helicase; experiment: blockers of NS3h binding to ssDNA – biochemical, fluorescence polarization, LOPAC1280 library, primary screen (AID 687035; in the data active = inhibition above about 37%); details: Purified HCV NS3 helicase, Cy5-dT15 ssDNA binding fluorescence polarization; stronger effect = higher value; concentration not given here
[12] = compounds altering Cy5-DNA-NS3h complex signal – biochemical, LOPAC1280, artefact control for HCV NS3 helicase inhibitor project (AID 687037); details: Cy5-DNA-NS3h complex fluorescence interference counterscreen
[13] = signal quenchers or enhancers, Cy5 substrate/SSB – biochemical, NIH Clinical Collection, E. coli SSB, artefact control for HCV NS3 helicase inhibitor project (AID 743268); details: Cy5-oligo bound E. coli SSB, fluorescence interference
[14] = test system: Hepatitis C virus NS3 helicase; experiment: blockers of NS3h binding to DNA – biochemical, fluorescence polarization, NIH Clinical Collection, primary screen (AID 743270); details: NS3 helicase binding to Cy5-dT15 DNA, stronger effect = higher value, concentration not given here
[15] = molecular target: Single-stranded DNA-binding protein (Escherichia coli (strain K12)) (UniProt P0AGE0); experiment: SSB-ssDNA binding inhibitors – biochemical, fluorescence polarization, NIH Clinical Collection, counter-screen for HCV NS3 helicase inhibitor project (AID 743271; in the data active = inhibition above about 28%); details: E. coli SSB-DNA binding, stronger effect = higher value, concentration not given here
[16] = compounds distorting NS3 helicase fluorescence signal – biochemical, NIH Clinical Collection, artefact control for HCV NS3 helicase inhibitor project (AID 743272); details: fluorescence interference counterscreen, HCV NS3 helicase assay; stronger effect = lower value;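 also: HCV NS3 helicase with a Cy5 labelled single stranded DNA probe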
[17] = test system: Neuropilin-2 / VEGF-C interaction (human); experiment: small molecules blocking Neuropilin-2/VEGF-C interaction – biochemical, microplate binding format, z-score (AID 743281); details: microplate NRP2/VEGF-C binding assay; stronger effect = lower value
[18] = Wnt pathway potentiators raising nuclear beta-catenin – imaging, WNT3A-conditioned medium, mouse C2C12, NPC library, primary screen (AID 1117326; in the data active = nuclear beta-catenin stimulation mostly above about 4.2%, no sharp cut-off; inactive = mostly below about 10%); details: stronger effect = higher value
[19] = stimulators of insulin release from INS-1E, primary screen, cell-based, 5 mM glucose, NPC library (AID 1117329;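 active = compound raises insulin release from rat beta cells at 5 mM glucose, no numeric limit stated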); details: rat INS-1E insulin secretion, at 10 µM, stronger effect = higher value
[20] = growth inhibition of GSK3B-pretreated HCT116 cells – cell-based, CellTiter-Glo, 0.2 to 20 µM (AID 1117336;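 active = compounds lowering colon cancer cell viability after pretreatment blocking the GSK3B kinase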); details: HCT116 viability after GSK3B inhibitor, at 20 µM, stronger effect = higher value
[21] = inhibition of endothelial tube formation, primary screen, imaging, VEGF stimulated, CD31 staining, tube area, NPC library (AID 1117340;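 active = compound that reduces growth-factor-driven endothelial tube area in a mixed cell culture, no cutoff stated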); details: VEGF-stimulated ADSC/ECFC co-culture, at 10 µM, stronger effect = higher value
[22] = GLP1 release stimulators, primary, NCI-H716, NPC library (AID 1117341;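 active = compound raises GLP1 secretion from the human gut endocrine cells, with no numeric limit stated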); details: NCI-H716 cells, at 10 µM, stronger effect = higher value
[23] = HCT116 colon cancer cell growth inhibition, primary screen, CellTiter-Glo luminescence, NPC library (AID 1117342;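 active = compounds that lower survival of HCT116 colon cancer cells in the luminescence readout, no numeric limit stated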); details: at 20 µM (top of the series)
[24] = reduced SW480 viability measured with CellTiter-Glo, NPC library, primary (AID 1117343;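 active = compounds that lower viability of the colon cancer cells in the luminescence readout, with no numeric limit stated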); details: CellTiter-Glo luminescence; at 20 µM (top of the series)
[25] = NPC library primary testing for decreased DLD-1 cell viability via CellTiter-Glo (AID 1117346;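 active = compounds that lower survival of DLD-1 colon cancer cells in the luminescence readout, no cutoff given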); details: DLD-1 viability, CellTiter-Glo luminescence; at 20 µM (top of the series)
[26] = molecular target: 6-phosphogluconate dehydrogenase, decarboxylating (Homo sapiens) (UniProt P52209); experiment: inhibition of human phosphogluconate dehydrogenase – biochemical, recombinant enzyme, NADPH absorbance, primary screen (AID 1159550;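 active = at least 20% inhibition of 6-phosphogluconate dehydrogenase activity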); details: recombinant 6PGD, NADPH absorbance 341 nm; at 10 µM; stronger effect = higher value
[27] = modulation of C. elegans fzo-1 (AID 1259413);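 also: fzo-1 mutant C. elegans worms in liquid wells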; details: C. elegans fzo-1 modulator screen, mean read-out; stronger effect = higher value
[28] = EMT-state selective cytotoxicity in co-culture – imaging, PC-3E GFP, TEM4-18 mCherry, primary screen (AID 1345086;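 active = compounds killing one labelled cell type while sparing the other, by normalised counts and ratio limits, not self-fluorescent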;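 also: cells exposed to compound for 72 h before imaging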;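 as to red/green cell ratio (normalised): normalised mesenchymal count divided by normalised epithelial count so high means epithelial killing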); details: PC-3E GFP / TEM4-18 mCherry co-culture, imaging cell counts, at 1 µM
[29] = viability loss in pontine glioma line – cell-based, SU-DIPG-XIII, MIPE4.0, CellTiter-Glo, qHTS, dose response (AID 1347061; cut-off not given, nearly all actives have AC50 up to about 37 µM;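 also: cells exposed to compound for 48 hours before readout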); details: CellTiter-Glo ATP luminescence
[30] = viability loss in pontine glioma line – cell-based, JHH-DIPG-1, MIPE4.0, CellTiter-Glo, qHTS, dose response (AID 1347062; cut-off not given, nearly all actives have AC50 up to about 27 µM); details: JHH-DIPG-1 viability, CellTiter-Glo ATP luminescence
[31] = viability loss in pontine glioma line – cell-based, SU-DIPG-XXV, MIPE5.0, CellTiter-Glo, qHTS, dose response (AID 1347065; cut-off not given, nearly all actives have AC50 up to about 26 µM;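 also: cells exposed to compound for 48 hours before ATP readout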); details: CellTiter-Glo ATP luminescence
[32] = growth inhibition of DIPG cells – cell-based, MIPE4.0 library, CellTiter-Glo luminescence, qHTS (AID 1347066; cut-off not given, nearly all actives have AC50 up to about 30 µM;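 also: cells exposed to compound for 48 hours before readout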); details: SU-DIPG-VI viability, CellTiter-Glo ATP luminescence
[33] = JHH-DIPG-1 glioma cell viability, MIPE5.0 library, CellTiter-Glo luminescence, qHTS (AID 1347067; cut-off not given, nearly all actives have AC50 up to about 26 µM;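 also: cells exposed to compound for 48 hours before readout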); details: JHH-DIPG-1 glioma viability, CellTiter-Glo ATP luminescence
[34] = chitosan synthesis blockers in C. neoformans – flow cytometry, Cibacron Brilliant Red staining (AID 1347148); details: Cryptococcus neoformans chitosan, stronger effect = lower value; at 99.1 µM unless noted;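 also: compound exposure lasted three days at 37 degrees C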
[35] = blockers of cellular phospholipid synthesis – cell-based, LOPAC library, screen 4, primary screen (AID 1347384); details: animal cells, phospholipid biosynthesis inhibition screen; at 10 µM
[36] = MELAS cybrid and Rieske KO viability enhancers – cell-based, MELAS cybrids, Rieske KO mouse fibroblasts, CellTiter-Glo, primary screen (AID 1508586;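 active = mean z-score across replicates of 1.96 or higher in either the MELAS or the Rieske mutant cell line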;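 also: z relative to plate mean and SD of compound and empty wells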); details: low glucose
[37] = molecular target: NAD(+) hydrolase SARM1 (Homo sapiens) (UniProt Q6SZW1); experiment: blocking NAD cleavage by SARM1 SAM-TIR – cell lysate, NAD-Glo luminescence (AID 1508614;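 active = compound whose remaining NAD level is above about 45 nM, limit read from the data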;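 also: higher remaining NAD means stronger inhibition of SARM1 NADase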); details: SAM-TIR HEK293T lysate NADase, at 1 µM, stronger effect = higher value
[38] = molecular target: Mitogen-activated protein kinase 7 (Homo sapiens) (UniProt Q13164); experiment: Gal4-ERK5 driven luciferase induction – cell-based, HTS, primary screen (AID 1508626;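 active = luciferase signal above three times the same-plate solvent-only control wells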;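 also: luciferase driven by Gal4-ERK5 fusion binding five Gal4 sites before minimal TATA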); details: HeLa Gal4-ERK5 transactivation, 18 h, at 5 µM, stronger effect = higher value
[39] = galactose survival enhancers in mitochondrial complex I cybrids – cell-based, galactose medium, ATP luminescence, primary screen (AID 1645843;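 active = z-score of at least 1.8 in each of two replicates, scored against plate mean and spread of sample wells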;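 also: positive z means more ATP and so rescue of galactose-driven cybrid death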); details: complex I mutant cybrid cells, 72 h, stronger effect = higher value
F380Y = experiment: BK channel mutant inhibitors and activators – cell-based, U2OS BacMam, thallium flux, beta subunits, selectivity assay, profiling panel (AID 1259406;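 active = thallium flux through the channel raised or lowered by more than 3 SD from vehicle-only wells, actives on both sides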;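 also: initial slope of Thallos dye fluorescence rise after thallium is added; log ratio against the mean of 0.3% DMSO vehicle wells on the same plate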); details: U2OS BacMam BK variants, at 30 µM
F380Y/beta2Delta = experiment: as above; details: U2OS BacMam BK variants, at 30 µM
[40] = molecular target: Calcium-activated potassium channel subunit alpha-1 (Homo sapiens) + Leucine-rich repeat-containing protein 26 (Homo sapiens) (UniProt Q12791+Q2I0M4); experiment: as above; details: U2OS BacMam BK variants, F380Y/Slo1WT/gamma1, at 30 µM
R275C = experiment: as above; details: U2OS BacMam BK variants, at 30 µM
R275C/beta1 = experiment: as above; details: U2OS BacMam BK variants, at 30 µM
R275C/beta2Delta = experiment: as above; details: U2OS BacMam BK variants, at 30 µM

Mitogen-activated protein kinase 7 (Homo sapiens), sequence (Q13164 whole entry, looked up, the tested form may be a part): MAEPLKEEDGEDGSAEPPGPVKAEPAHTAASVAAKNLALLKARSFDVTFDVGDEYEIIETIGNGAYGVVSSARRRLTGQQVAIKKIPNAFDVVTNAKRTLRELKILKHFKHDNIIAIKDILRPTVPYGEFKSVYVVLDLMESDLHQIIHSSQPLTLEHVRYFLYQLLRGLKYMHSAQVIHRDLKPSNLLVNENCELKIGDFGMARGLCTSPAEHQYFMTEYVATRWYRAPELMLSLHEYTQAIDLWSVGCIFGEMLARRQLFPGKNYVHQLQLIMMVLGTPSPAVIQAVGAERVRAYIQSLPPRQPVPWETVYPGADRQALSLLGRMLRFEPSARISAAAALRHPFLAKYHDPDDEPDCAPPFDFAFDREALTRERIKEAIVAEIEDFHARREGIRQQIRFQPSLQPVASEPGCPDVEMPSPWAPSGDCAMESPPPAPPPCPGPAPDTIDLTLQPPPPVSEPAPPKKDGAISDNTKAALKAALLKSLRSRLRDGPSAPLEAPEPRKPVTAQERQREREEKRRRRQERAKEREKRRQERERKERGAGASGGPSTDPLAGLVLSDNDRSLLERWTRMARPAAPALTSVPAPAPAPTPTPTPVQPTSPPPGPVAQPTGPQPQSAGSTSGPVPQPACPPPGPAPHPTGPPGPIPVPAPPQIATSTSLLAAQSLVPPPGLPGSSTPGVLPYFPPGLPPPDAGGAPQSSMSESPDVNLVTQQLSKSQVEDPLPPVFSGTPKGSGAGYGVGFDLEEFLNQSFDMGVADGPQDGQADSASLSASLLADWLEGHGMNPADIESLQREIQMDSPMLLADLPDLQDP
ATP-dependent translocase ABCB1 (Homo sapiens), sequence (P08183 whole entry, looked up): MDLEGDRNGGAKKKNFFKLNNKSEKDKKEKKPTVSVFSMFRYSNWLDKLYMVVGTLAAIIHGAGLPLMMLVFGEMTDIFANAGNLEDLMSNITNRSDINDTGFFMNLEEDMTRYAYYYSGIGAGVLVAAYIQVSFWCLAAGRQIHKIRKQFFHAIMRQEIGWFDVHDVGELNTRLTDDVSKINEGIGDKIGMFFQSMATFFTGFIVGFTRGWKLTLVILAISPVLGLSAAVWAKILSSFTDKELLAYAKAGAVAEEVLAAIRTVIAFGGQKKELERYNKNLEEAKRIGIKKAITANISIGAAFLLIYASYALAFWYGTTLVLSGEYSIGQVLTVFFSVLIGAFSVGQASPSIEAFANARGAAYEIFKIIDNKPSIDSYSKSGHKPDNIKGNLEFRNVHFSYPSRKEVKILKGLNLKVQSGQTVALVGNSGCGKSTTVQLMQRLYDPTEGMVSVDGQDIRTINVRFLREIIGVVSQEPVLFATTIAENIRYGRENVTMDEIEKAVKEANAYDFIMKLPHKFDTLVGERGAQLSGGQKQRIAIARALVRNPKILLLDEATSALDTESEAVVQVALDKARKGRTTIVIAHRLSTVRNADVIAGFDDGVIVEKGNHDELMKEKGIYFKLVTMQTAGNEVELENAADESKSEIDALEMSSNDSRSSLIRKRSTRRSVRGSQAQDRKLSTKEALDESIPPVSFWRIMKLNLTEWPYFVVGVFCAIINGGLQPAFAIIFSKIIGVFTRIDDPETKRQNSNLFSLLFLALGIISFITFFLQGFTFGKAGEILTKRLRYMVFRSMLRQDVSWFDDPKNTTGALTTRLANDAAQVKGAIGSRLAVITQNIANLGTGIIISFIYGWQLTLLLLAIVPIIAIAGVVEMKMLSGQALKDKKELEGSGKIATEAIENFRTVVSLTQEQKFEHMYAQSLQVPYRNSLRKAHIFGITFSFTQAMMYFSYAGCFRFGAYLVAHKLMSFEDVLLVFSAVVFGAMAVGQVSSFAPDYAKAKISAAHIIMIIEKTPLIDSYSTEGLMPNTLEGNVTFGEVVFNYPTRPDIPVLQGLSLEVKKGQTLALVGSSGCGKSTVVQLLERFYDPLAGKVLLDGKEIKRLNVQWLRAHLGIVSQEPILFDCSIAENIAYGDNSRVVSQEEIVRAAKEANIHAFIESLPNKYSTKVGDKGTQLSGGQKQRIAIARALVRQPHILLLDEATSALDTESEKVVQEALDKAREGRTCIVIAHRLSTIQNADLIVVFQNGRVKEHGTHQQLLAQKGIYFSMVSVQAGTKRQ
NAD(+) hydrolase SARM1 (Homo sapiens), sequence (Q6SZW1 whole entry, looked up, the tested form may be a part): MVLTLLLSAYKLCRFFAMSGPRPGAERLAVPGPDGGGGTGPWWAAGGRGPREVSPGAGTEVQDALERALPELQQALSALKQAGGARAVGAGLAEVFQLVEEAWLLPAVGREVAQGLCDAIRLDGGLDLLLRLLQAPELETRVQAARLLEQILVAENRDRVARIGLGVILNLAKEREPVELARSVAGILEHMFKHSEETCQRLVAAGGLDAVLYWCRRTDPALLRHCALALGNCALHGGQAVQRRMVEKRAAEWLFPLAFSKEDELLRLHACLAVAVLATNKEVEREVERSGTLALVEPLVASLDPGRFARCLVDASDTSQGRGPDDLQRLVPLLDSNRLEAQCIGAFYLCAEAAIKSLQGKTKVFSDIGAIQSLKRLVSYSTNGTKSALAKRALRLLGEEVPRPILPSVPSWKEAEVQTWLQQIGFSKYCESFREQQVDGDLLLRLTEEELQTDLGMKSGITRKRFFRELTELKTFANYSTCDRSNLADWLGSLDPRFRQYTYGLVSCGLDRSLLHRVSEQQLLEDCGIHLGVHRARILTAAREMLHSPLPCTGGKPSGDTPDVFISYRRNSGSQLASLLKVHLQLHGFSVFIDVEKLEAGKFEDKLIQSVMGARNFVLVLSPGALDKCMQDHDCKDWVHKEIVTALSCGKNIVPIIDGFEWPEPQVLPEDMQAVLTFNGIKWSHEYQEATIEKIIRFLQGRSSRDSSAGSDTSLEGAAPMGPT
6-phosphogluconate dehydrogenase, decarboxylating (Homo sapiens), sequence (P52209 whole entry, looked up): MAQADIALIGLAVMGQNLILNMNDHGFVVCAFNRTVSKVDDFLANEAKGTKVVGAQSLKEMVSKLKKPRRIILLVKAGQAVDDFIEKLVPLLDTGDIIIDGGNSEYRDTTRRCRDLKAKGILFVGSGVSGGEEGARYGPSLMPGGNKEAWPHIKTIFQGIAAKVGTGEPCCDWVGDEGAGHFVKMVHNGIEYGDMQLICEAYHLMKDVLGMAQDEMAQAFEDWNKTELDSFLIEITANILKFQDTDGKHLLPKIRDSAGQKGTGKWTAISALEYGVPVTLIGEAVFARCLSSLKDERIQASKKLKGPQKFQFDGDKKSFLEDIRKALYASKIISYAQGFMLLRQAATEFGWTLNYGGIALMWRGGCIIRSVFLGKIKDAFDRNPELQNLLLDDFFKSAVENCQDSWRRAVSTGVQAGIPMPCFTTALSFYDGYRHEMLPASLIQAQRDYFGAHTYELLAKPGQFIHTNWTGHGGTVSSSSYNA
Calcium-activated potassium channel subunit alpha-1 (Homo sapiens) + Leucine-rich repeat-containing protein 26 (Homo sapiens), sequence (Q2I0M4 whole entry, looked up, one chain of several): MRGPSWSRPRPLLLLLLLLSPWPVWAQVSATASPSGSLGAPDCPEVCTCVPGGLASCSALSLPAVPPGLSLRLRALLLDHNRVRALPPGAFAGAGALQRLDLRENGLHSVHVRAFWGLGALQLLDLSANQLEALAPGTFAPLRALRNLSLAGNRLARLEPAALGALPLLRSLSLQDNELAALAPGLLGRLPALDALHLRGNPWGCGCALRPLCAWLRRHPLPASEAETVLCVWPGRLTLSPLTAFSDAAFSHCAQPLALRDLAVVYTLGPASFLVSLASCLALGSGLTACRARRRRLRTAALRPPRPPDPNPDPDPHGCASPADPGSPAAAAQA

CN1CCN(CCCN2c3ccccc3Sc3ccc(C(F)(F)F)cc32)CC1
0: rescue above control [4]
1.12: score [3]
-8.73%: inhibition [2]
inactive: period change [9] 0.025 h | survival [10] 1.83 | inhibition [11] -6% | fluorescence ratio (interference) [12] 0.9 | fluorescence ratio [13] 0.87 | inhibition [14] -1.19% | inhibition [15] 1.44% | fluorescence ratio [16] 0.85 | z-score [17] 0.311 | nuclear beta-catenin stimulation ([18]; at 10 µM) 32.2% | insulin secretion stimulation [19] 6.1% | inhibition [26] 8.36% | mean signal [27] 265 | red/green cell ratio (normalised) ([28]; actives lie on both sides, counts scaled to control wells, 1 = unselective) 0.91 | outcome [30] | outcome [32] | fold fluorescence [34] 10.1 [at 122.7 µM] | outcome [35] | z-score ([36]; MELAS cybrid survival, CellTiter-Glo 48 h, stronger effect = higher value) -0.198 and -1.6 and 0.134 | remaining NAD [37] 10 nM | luciferase signal [38] 52 AU | z-score [39] -1.38 and -1.44 and -1.35 | log fold change Tl+ flux (F380Y) 0.0849 | log fold change Tl+ flux [40] 0.0472 | log fold change Tl+ flux (R275C/beta2Delta) -0.0448
1.63: aggregation suppression score [8]
2.01: cytochrome c release ratio [5]
0.91: normalised cell number ([28]; measured here: mesenchymal TEM4-18 mCherry cell survival)
0.2%: nuclear beta-catenin stimulation ([18]; stimulation, at 2 µM)
-0.246 and 0.0911 and -0.232: z-score ([36]; Rieske KO mouse fibroblast survival, CellTiter-Glo 72 h)
16.2%: glutamate uptake change [7]
1: normalised cell number ([28]; measured here: epithelial PC-3E GFP cell survival)
65.5%: inhibition of aggregation [6]
active: fluorescence slope change [1] 134% | viability decrease [20] 110% | tube area decrease [21] 106% | GLP1 secretion stimulation [22] 28.8% | inhibition of viability [23] 112% | viability decrease (inhibition) [24] 132% | viability decrease (inhibition) [25] 99.8% | AC50 [29] 18.7 µM | AC50 [31] 18.6 µM | AC50 [33] 23.5 µM | log fold change Tl+ flux (F380Y/beta2Delta) 0.0861 | log fold change Tl+ flux (R275C) -0.157 | log fold change Tl+ flux (R275C/beta1) 0.287

Reference: PubChem BioAssay
